About 79,000 compounds went through this panel and 15% of them were active in at least one assay; those are over-represented in the sample as a whole. No stated cut-off is given here; in the data, active means growth inhibition above about 70%; inactive means the rest.
What was measured:
[1] = NCI Yeast Anticancer Drug Screen. Data for the rad50 strain (AID 155);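 further: 0% = growth of vehicle-only cultures of the same strain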; conditions: S. cerevisiae rad50 strain growth inhibition; at 50.0 µM; hits give high values
Procedure, shortened: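 Compounds were tested on a yeast strain with an engineered DNA damage repair alteration; the reported value is growth inhibition normalised to vehicle treatment.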

[2] = NCI Yeast Anticancer Drug Screen. Data for the mec2-1 strain (AID 157); conditions: S. cerevisiae mec2-1 strain, at 50.0 µM, hits give high values
Procedure, shortened: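 Mutant yeast (mec2-1) grown with compound; growth inhibition relative to vehicle control reported.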

[3] = NCI Yeast Anticancer Drug Screen. Data for the sgs1 mgt1 strain (AID 161);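 further: 0% = growth of cultures given vehicle only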; conditions: S. cerevisiae sgs1 mgt1 strain, at 50.0 µM, hits give high values
Procedure, shortened: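 Growth of a repair-deficient yeast mutant was monitored after compound treatment and expressed as inhibition relative to vehicle-treated cultures.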

[4] = NCI Yeast Anticancer Drug Screen. Data for the cln2 rad14 strain (AID 165);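 further: 0% = growth equal to vehicle treated cultures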; conditions: S. cerevisiae cln2 rad14 strain, at 50.0 µM, hits give high values
Procedure, shortened: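 Readout is yeast growth inhibition versus vehicle-treated controls, using a strain with cln2 and rad14 alterations exposed to compound.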

[5] = NCI Yeast Anticancer Drug Screen. Data for the bub3 strain (AID 167); conditions: S. cerevisiae bub3 mutant strain, at 50.0 µM, hits give high values
Procedure, shortened: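 Growth of a checkpoint-deficient yeast mutant is measured after compound exposure. Values represent inhibition relative to vehicle.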

[6] = NCI Yeast Anticancer Drug Screen. Data for the mlh1 rad18 strain (AID 175); conditions: S. cerevisiae mlh1 rad18 strain growth inhibition; at 50.0 µM; hits give high values
Procedure, shortened: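 Genetically defined yeast (DNA repair-deficient) exposed to compounds; growth inhibition determined relative to vehicle.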

Measured: growth inhibition

c1ccc(-c2nnsc2-c2ccccc2)cc1
inactive: [1] 17.5% | [2] -4.35% | [3] 27.6% | [4] 10.8% | [5] -3.9% | [6] 20.4%

CC(=O)C1(O)CCC2C3CCC4CC(=O)CCC4(C)C3C(=O)CC21C (stereo unspecified)
inactive: [1] 4.4% | [2] -24.8% | [3] 2.25% | [4] 27.9% | [5] 13.6% | [6] -10.6%

Cc1nnc2c3[nH]c4ccccc4c3c(Cl)nn12
inactive: [1] -3.3% | [2] -7.25% | [3] 3.55% | [4] -52.2% | [5] -10.8% | [6] -11.1%

OC1Cn2cc(Br)c[n+]2C1 (stereo unspecified)
inactive: [1] 8.3% | [2] -5.5% | [3] -21.5% | [4] 1.2% | [5] -2% | [6] -13.6%

COC(=O)C(OC)(OC)C(O)c1ccccc1 (stereo unspecified)
inactive: [1] 34.4% | [2] 4.6% | [3] 49% | [4] 4.95% | [5] -9.35% | [6] 6.8%

O=c1ccc2ccc(-c3cnc(O)[nH]c3=O)oc-2c1
inactive: [1] 25.6% | [2] 2.05% | [3] 5.35% | [4] 1.4% | [5] 2.25% | [6] 10.3%

S=C(NCc1ccncc1)Nc1ccccc1Cl
inactive: [1] 2.75% | [2] -0.5% | [3] -4.7% | [4] 12.7% | [5] 6.1% | [6] 9.55%

Cc1cc2nc(/N=C/c3nc(O)c(C)[nH]3)[nH]c2cc1C
inactive: [1] 33.2% | [2] 22.4% | [3] 59% | [4] 20.4% | [5] 14.1% | [6] 56%

Cc1ccc2c(=O)cc(-c3cccc(F)c3)[nH]c2n1
inactive: [1] -4.9% | [2] -0.9% | [3] -11% | [4] 23.9% | [5] -6.25% | [6] -16.4%

O=C(Nc1ccccc1Cl)Oc1ccc(Cl)cc1Cl
inactive: [1] 3.5% | [2] 20.1% | [3] 7.4% | [4] -15.1% | [5] -6.05% | [6] -9.45%

CC(CN1CCCC1)OC(=O)C(c1ccccc1)C1CCCC1 (stereo unspecified)
inactive: [1] 6.15% | [2] -20.9% | [3] 20.1% | [4] -50.2% | [5] -4.85% | [6] -14.2%

O=C(O)C(=O)/C=C(\O)c1ccc(Br)cc1
inactive: [1] 32.3% | [2] 11.8% | [3] 3.7% | [4] -12.1% | [5] 36.4% | [6] 30.1%

Cc1cc(Cl)ccc1N=C1NC(=O)C(CC(=O)Nc2ccc(Cl)cc2Cl)S1 (stereo unspecified)
inactive: [1] 14.8% | [2] 13.1% | [3] -2.35% | [4] -46.4% | [5] -4.3% | [6] 19.8%

CCOC(=O)/C(=C/c1cc(OC)ccc1OC)P(=O)(OCC)OCC
inactive: [1] 6.05% | [2] -12.9% | [3] -17.6% | [4] -25.1% | [5] 4.65% | [6] -0.9%

CC(C)C(O)(C(=O)OCC1=CC[N+]2(C)CCC(O)C12)C(C)O (stereo unspecified)
inactive: [1] 27.6% | [2] -15.3% | [3] 11.4% | [4] -21.4% | [5] -3.2% | [6] 1.95%

CCOC(=O)C1=C(Nc2ccc(Cl)c(Cl)c2)OC/C1=N\NC(=O)Cc1ccccc1
inactive: [1] -49.8% | [2] -22% | [3] -4.05% | [4] -12% | [5] -11.7% | [6] -35.4%

CC(=O)OCc1cc(OC(C)=O)cnc1COC(C)=O
inactive: [1] -9.25% | [2] -24.6% | [3] -17.4% | [4] -19.2% | [5] -7.85% | [6] -36.2%

O=c1ccn2cnc3c(ncn3C3OC(CO)C(O)C3O)c2n1 (stereo unspecified)
inactive: [1] 4.8% | [2] 9% | [3] 10.2% | [4] 7.2% | [5] -10.9% | [6] 9.85%

CC(=O)N(C)c1cccc2cccc(S(=O)(=O)O)c12
inactive: [1] -18.2% | [2] -19.1% | [3] -17.1% | [4] -59.2% | [5] -2.05% | [6] -15.3%

O=[N+]([O-])c1ccccc1S(=O)NCc1c(Cl)cccc1Cl (stereo unspecified)
inactive: [1] 14.1% | [2] 13.3% | [3] 24.5% | [4] 22.5% | [5] 5.2% | [6] 24.5%

CSc1nc(Cl)nc2[nH]ncc12
inactive: [1] 11.3% | [2] -5.4% | [3] 1.1% | [4] -17.3% | [5] 4.45% | [6] 30.9%

Cl[Si]1(Cl)Oc2ccccc2O[Si](Cl)(Cl)Oc2ccccc2O1
inactive: [1] 16.2% | [2] 10.6% | [3] 8.35% | [4] 28.6% | [5] 3.7% | [6] 10.2%

CCN(CC)CC1(CC)COC(c2ccccc2)(c2ccccc2)OC1
inactive: [1] -3.3% | [2] -21.4% | [3] -18.6% | [4] -26.3% | [5] -14.2% | [6] -34.5%

CCOC(=O)C(C(C)=O)C(CC(=O)OC)NC(=O)OCc1ccccc1 (stereo unspecified)
inactive: [1] -24.5% | [2] -21.9% | [3] -60.6% | [4] -57.2% | [5] -32.2% | [6] -35.5%

N#C/C(=C\c1ccco1)c1ccc([N+](=O)[O-])cc1
inactive: [1] 16.2% | [2] 15.1% | [3] 25.6% | [4] -0.25% | [5] 42.3% | [6] 14.3%

C=CCCCCCCCCCO
inactive: [1] -9.2% | [2] -11% | [3] -1.9% | [4] 10.8% | [5] -18.4% | [6] -1.8%

O=C(Cc1ccccc1)NN1C(=O)/C(=C\c2cccc(O)c2)SC1=Nc1ccccc1
inactive: [1] -11% | [2] -18.9% | [3] -6% | [4] 5.9% | [5] -45.3% | [6] -16.9%

CCCC(=O)Oc1ccc(C(C)(C)C)cc1
inactive: [1] 38.7% | [2] 6.75% | [3] 15.2% | [4] 10.8% | [5] 20.4% | [6] 5.5%

C=CCN1C(SC)=NC(=O)C1(c1ccccc1)c1ccccc1
inactive: [1] 14.8% | [2] 9.95% | [3] 8.75% | [4] -10.2% | [5] 10.2% | [6] 22.8%

c1ccc(C2SCCN2c2ccccc2)cc1 (stereo unspecified)
inactive: [1] 9.2% | [2] -0.35% | [3] -20.4% | [4] 9.95% | [5] 11.8% | [6] -14.4%

CCC1CC2CCC(c3cc4c(cc3OC)N(C)C3C(O)(C(=O)OC)C(OC(C)=O)C5(CC)C=CCN6CCC43C65)c3[nH]c4ccccc4c3CCN(C1)C2 (stereo unspecified)
inactive: [1] 2.65% | [2] 6.65% | [3] 12.4% | [4] -1% | [5] -3.35% | [6] 18.9%

CCCCCCCCCCCCCCCCC(CCCCCCCCCCCCCCCC)c1ccccc1
inactive: [1] 35.2% | [2] -0.65% | [3] 13.4% | [4] -18.1% | [5] 4.05% | [6] 18.6%

O=C(Nc1ccc(N=Nc2ccccc2)cc1)c1ccc(Cl)cc1
inactive: [1] -11.1% | [2] 2.3% | [3] 12.1% | [4] -60.1% | [5] 2.35% | [6] -7.95%

CC/C(C)=N\NC(N)=O
inactive: [1] 6.85% | [2] 6.7% | [3] -29.7% | [4] -16.1% | [5] 0.1% | [6] 6.9%

CCCC1(c2ccccc2)SCC(=O)NC1=O (stereo unspecified)
inactive: [1] 31.3% | [2] -0.2% | [3] -16.6% | [4] -25.6% | [5] -14.2% | [6] -25.9%

N#CCCCOc1ccccc1
inactive: [1] -14.2% | [2] -13.6% | [3] 16.4% | [4] -6.7% | [5] -2.05% | [6] 5.4%

Cc1nc(=S)c2cnn(-c3ccccc3)c2[nH]1
inactive: [1] -15.4% | [2] -21.2% | [3] -3.9% | [4] -57.2% | [5] -27.1% | [6] -0.6%

CCCCCCC(C)CC(=O)O (stereo unspecified)
inactive: [1] -4.7% | [2] -3.85% | [3] 0% | [4] -59% | [5] -7.2% | [6] -21%

Cc1ccc(C(C)(C#N)Nc2ccccc2)cc1 (stereo unspecified)
inactive: [1] -7.05% | [2] -1.8% | [3] -8.2% | [4] -25.2% | [5] -11.2% | [6] -0.45%

COc1ccc(CN2CCCN(Cc3ccc(OC)cc3)C2c2ccc([N+](=O)[O-])cc2)cc1
inactive: [1] -0.3% | [2] 14.8% | [3] 12.8% | [4] -18.7% | [5] 32.9% | [6] -16.6%

CC(CNC(N)=O)NC(N)=O (stereo unspecified)
inactive: [1] -23.8% | [2] -15.8% | [3] -32.4% | [4] 11.4% | [5] -19.6% | [6] -24.4%
